PubChem BioAssay AID720700 (The Scripps Research Institute Molecular Screening Center, 2013)
In all, about 370,000 compounds went through this assay and about 3,100 (0.84%) were called active. Shown is part of a subset that was picked to be rich in actives. Values without a mark were called inactive. Cut-off read from the data, not from the text of the source: active = inhibition above about 9.5%; inactive = the rest.

target: 1-phosphatidylinositol 4,5-bisphosphate phosphodiesterase gamma-1 (Homo sapiens) (UniProt P19174); assay: PLC-gamma1 enzyme inhibitors, primary screen, biochemical, fluorescence, purified enzyme (AID 720700); settings: purified PLC-gamma1, fluorogenic substrate, at 12.2 µM, stronger effect = higher value
Sequence (P19174 whole entry, looked up): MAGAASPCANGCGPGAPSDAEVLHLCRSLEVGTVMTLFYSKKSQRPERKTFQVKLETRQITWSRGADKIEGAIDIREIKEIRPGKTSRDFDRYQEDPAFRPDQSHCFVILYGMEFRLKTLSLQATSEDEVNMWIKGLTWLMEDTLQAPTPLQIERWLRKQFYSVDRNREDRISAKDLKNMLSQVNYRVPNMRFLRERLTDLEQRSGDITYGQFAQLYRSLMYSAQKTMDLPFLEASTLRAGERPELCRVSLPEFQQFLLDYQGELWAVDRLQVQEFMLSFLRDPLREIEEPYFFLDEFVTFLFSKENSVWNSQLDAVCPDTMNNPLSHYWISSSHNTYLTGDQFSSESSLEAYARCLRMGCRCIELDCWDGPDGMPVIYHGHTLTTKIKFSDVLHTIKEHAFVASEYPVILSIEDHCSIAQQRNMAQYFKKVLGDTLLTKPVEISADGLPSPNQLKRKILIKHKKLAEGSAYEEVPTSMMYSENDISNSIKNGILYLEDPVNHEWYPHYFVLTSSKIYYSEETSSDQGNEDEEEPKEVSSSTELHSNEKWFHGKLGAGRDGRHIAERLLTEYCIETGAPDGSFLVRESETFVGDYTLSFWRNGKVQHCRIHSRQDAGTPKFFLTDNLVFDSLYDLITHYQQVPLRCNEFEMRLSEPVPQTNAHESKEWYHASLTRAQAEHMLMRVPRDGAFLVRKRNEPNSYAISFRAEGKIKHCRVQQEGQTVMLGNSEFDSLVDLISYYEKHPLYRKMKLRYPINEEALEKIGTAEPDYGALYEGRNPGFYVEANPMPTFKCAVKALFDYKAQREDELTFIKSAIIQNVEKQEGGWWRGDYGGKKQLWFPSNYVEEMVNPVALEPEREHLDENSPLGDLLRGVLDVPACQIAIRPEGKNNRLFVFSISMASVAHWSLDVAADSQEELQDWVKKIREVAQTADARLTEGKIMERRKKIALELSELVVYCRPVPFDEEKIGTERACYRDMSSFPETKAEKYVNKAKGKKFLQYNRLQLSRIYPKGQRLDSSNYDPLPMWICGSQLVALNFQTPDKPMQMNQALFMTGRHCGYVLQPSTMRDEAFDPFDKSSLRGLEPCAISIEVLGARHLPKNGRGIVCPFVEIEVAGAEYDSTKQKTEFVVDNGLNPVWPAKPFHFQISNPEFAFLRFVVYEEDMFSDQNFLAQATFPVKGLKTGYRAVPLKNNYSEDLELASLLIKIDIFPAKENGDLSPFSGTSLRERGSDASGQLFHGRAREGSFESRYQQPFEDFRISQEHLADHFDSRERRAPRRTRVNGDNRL

Point of comparison: `O=C(NC1CCC1)c1ccc(C#Cc2cccc(F)c2)c[n+]1[O-]`, inhibition -0.74%. Against it:
- CCOc1ccc(N(CC(=O)Nc2c(C)n(C)n(-c3ccccc3)c2=O)S(=O)(=O)c2ccc(Cl)s2)cc1 — higher, 1.1%
- CN[C@H]1C[C@H]2c3cc(N4CCOCC4)ccc3CCN2C[C@H]1[C@H](C)O — lower, -7.18%
- Nn1c(SCC(=O)Nc2ccc(S(N)(=O)=O)cc2)nnc1-c1n[nH]c2c1CCC2 — higher, 3.04%
- COc1ccc(N2CC(C(=O)N[C@@H](C)C(=O)N3CCCCC3)CC2=O)cc1 (some centres not stated) — lower, -2.8%
- CCCC(C)c1nnc(NC(=O)C2CC(=O)N(c3ccc(OCC)cc3)C2)s1 (configuration not stated) — higher, 4.32%
- CCOC(=O)[C@]12CCCC3=C1N(CCC3)C(=O)[C@@H](CC(=O)NCC13CC4CC(CC(C4)C1)C3)C2 — higher, 0.85%
- O=C(Nc1cc(Cl)cc(Cl)c1)OCCN1CCCC12CCC(c1ccccc1)CC2 (configuration not stated) — higher, -0.68%
- COc1ccc(-n2c(SCC(=O)Nc3ccc(C)c(Cl)c3)nc3ccccc3c2=O)cc1 — higher, 5.06%
- CN(C)S(=O)(=O)c1cccc(C(=O)OCC(=O)N2CCCC2=O)c1 — higher, 1.6%
- C=CCN(c1ccc(C(N)=O)cc1)S(C)(=O)=O — higher, 2.1%
- O=C(NCc1ccco1)C1CCCN(S(=O)(=O)c2ccc(Cl)s2)C1 (configuration not stated) — higher, 2.2%
- C[C@@H]1CN([C@H](C)CO)C(=O)CCCn2nncc2CO[C@@H]1CN(C)C(=O)OCc1ccccc1 — higher, 5.09%
- C[C@H](CO)N1C[C@H](C)[C@@H](CN(C)C(=O)C2CCCCC2)OCc2cnnn2CCCC1=O — higher, 0.86%
- COC(=O)CC1CCc2cc(C)cc(C(CC(C)C)NC(=O)[C@H](CC(C)C)NC(=O)OCc3ccccc3)c2O1 (some centres not stated) — lower, -1.26%
- COc1ccc(S(=O)(=O)N2CCC(C(=O)NCCC(=O)Nc3ccccc3OC)CC2)cc1 — higher, 0.77%
- CCOc1ccccc1NC(=O)COc1ccc(S(=O)(=O)N2CCCC2)cc1 — higher, -0.48%
- CCC(CO)Nc1cccc2c1S(=O)(=O)N(Cc1cn(Cc3ccccc3C(F)(F)F)nn1)Cc1ccccc1O2 (configuration not stated) — lower, -5.47%
- CC(=O)c1cc(-c2ccc3ccccc3c2)c(=O)n2c1CCC2 — lower, -43.4%
- Cc1ccc(-n2ncc3c2CC(C)(C)CC3NC(=O)Cc2c(C)noc2C)cc1 (configuration not stated) — higher, 0.61%
- COc1ccc(-n2ncc3c2CC(C)(C)CC3NC(=O)CCc2c(C)nn(C)c2C)cc1 (configuration not stated) — higher, 2.97%
- COc1ccc(-c2cc(-c3nnc(SCC(=O)Nc4cccc5ccccc45)n3N)[nH]n2)cc1 — higher, -0.07%
- COC(=O)c1ccccc1-n1cc(COC(=O)NCCc2ccccc2)nn1 — lower, -14.2%
- C[C@H](C(=O)N(C)c1ccccc1)[C@@H](O)c1ccc(Cl)cc1 — higher, 0.47%
- COc1cccc(N(C)C(=O)[C@@H](C)[C@@H](O)c2ccc3ccccc3c2)c1 — higher, -0.17%
- CCN(CC(=O)Nc1ccc(C)c(S(=O)(=O)N(C)C)c1)Cc1ccccc1 — higher, 0.58%
- COc1ccc(CCC(=O)OCC(=O)Nc2ccc(C)c(S(=O)(=O)N(C)C)c2)cc1 — lower, -0.79%
- CC(C)N1CCCCC(NC(=O)C(C)(C)C)C1=O (configuration not stated) — higher, -0.44%
- CCC(C)[C@@H](C(=O)OC)N(CCc1cn(Cc2ccccc2)nn1)S(=O)(=O)c1ccccc1Br (some centres not stated) — higher, 2.53%
- Cc1nc(COc2cccc(Cl)c2)sc1C(=O)/C=C/N(C)C — higher, -0.19%
- Fc1ccc(OCc2nn3c(Cn4nnc5ccccc54)nnc3s2)cc1 — lower, -2.02%
- Cc1ccc(-n2c(COc3ccccc3)nnc2SCC(=O)Nc2ccc3c(c2)OCCO3)cc1 — higher, 2.55%
- CC(=O)OC12CCCN(C1)/C(=C/c1ccncc1)C2 (configuration not stated) — lower, -7.4%
- Cc1ccc(OCCNC(=O)CN2C(=O)NC3(CCCC3)C2=O)cc1 — higher, 0.18%
- COc1ccccc1CNC(=O)CCCN1C(=O)NC2(CCCC2)C1=O — higher, 1.01%
- CC(NCc1ccco1)C(=O)N1CCCCC1 (configuration not stated) — lower, -2.37%
- Cc1ccc(-n2c(SCC(=O)Nc3ccc(S(=O)(=O)Nc4nccs4)cc3)nnc2-c2ccncc2)cc1 — lower, -4.02%
- CC(=O)C1(C(=O)Nc2nccs2)CC(c2ccccc2C(F)(F)F)=NO1 (configuration not stated) — lower, -4.24%
- C=CCN1C(=O)[C@@H](CC(=O)NCCCOCCCC)[C@]2(C(=O)OCC)CCCCC/C=C/12 — lower, -1.4%
- Cc1ccc(C(=O)NC2CCN(C(=O)N3CCOCC3)CC2)cc1 — higher, 4.32%
- Cc1ccc(C(=O)C(=S)N2CCOCC2)cc1 — higher, 0.9%
- Fc1ccc2nc(COCc3nc4ccc(F)cc4[nH]3)[nH]c2c1 — higher, -0.44%
- Cc1cc(NS(=O)(=O)c2ccc(NC(=O)CSc3nnc(-c4ccc(C(C)(C)C)cc4)n3Cc3ccco3)cc2)nc(C)n1 — lower, -1.67%
- NC(c1csc(NC(=O)Nc2cccc(C(F)(F)F)c2)n1)C1CCCCC1 (configuration not stated) — higher, 6.49%
- COc1ccc(CC(N)c2csc(NC(=O)Nc3ccc(C(C)C)cc3)n2)cc1 (configuration not stated) — higher, 2.68%
- FC(F)(F)c1cccc(NC(=S)OC2CCC23CCC(c2ccccc2)CC3)c1 (configuration not stated) — higher, -0.1%
- O=C(CN1CCC(NC(=O)NCc2ccccc2)CC1)Nc1ccc2c(c1)OCCO2 — higher, -0.43%
- C#CCCN([C@H](C(=O)OC)C(C)C)S(=O)(=O)c1ccc(F)cc1Br — lower, -1.82%
- Cc1c(C(C)c2ccccc2O)[nH]c2ccccc12 (configuration not stated) — lower, -4.04%
- COc1ccccc1C(=O)Nc1ccc(OCC(=O)N2CCCCC2)cc1 — higher, 3.96%
- COc1ccccc1C(=O)N/C(=C/c1ccc2c(c1)OCO2)C(=O)Nc1cccc(C(=O)O)c1 — lower, -3.19%
- O=C(CSc1nc2ccccc2s1)N=Nc1c(O)[nH]c2ccccc12 — lower, -0.8%
- COC(=O)[C@H](C(C)C)N(CCc1cn(Cc2ccccc2)nn1)S(=O)(=O)c1ccc(F)cc1Br — higher, 1.89%
- O=C(Cn1nnc2ccccc2c1=O)NCc1ccc(Cl)cc1 — higher, 6.08%
- O=c1c2ccccc2nnn1CSc1nnnn1-c1ccccc1 — higher, 2.24%
- O=C(OC12CCCN(C1)/C(=C/c1cccnc1)C2)C1CCCC1 (configuration not stated) — higher, 2.54%
- O=C(c1c[nH]c2ccccc12)N1CCC(Oc2cccnc2)CC1 — higher, 5.31%
- Cc1ccc(C)c(-n2c(SCC(=O)O)nc3sc4c(c3c2=O)CCCC4)c1 — higher, 1.35%
- CCn1c(SCC(=O)Nc2ccc(Br)cc2)nc2sc3c(c2c1=O)CCN(C)C3 — lower, -70.8%
- Cc1ccc(CN2CCCCC(NC(=O)C3CCCCC3)C2=O)cc1 (configuration not stated) — higher, 7.08%
- CCCOc1ccc(Oc2c(Cl)cnn(Cc3cccc4ccccc34)c2=O)cc1 — lower, -1.93%
- CCOC(=O)C1CCN(C(=O)C(C)(C)NC(=O)Nc2ccccc2Cl)CC1 — higher, 0.94%
- Cc1ccccc1CN1CCCCC(NC(=O)c2cccc(C#N)c2)C1=O (configuration not stated) — lower, -2.09%
- O=C(CCNC(=O)c1ccc(Br)cc1)Nc1cccc(S(=O)(=O)N2CCCCC2)c1 — lower, -1.23%
- Cc1ccc(S(=O)(=O)N2CCCCC2)cc1NC(=O)CCNC(=O)c1ccccc1Cl — higher, 6.23%
- CC(=O)c1cccc(OCC(=O)OCC(=O)Nc2cc(S(=O)(=O)N3CCCCC3)ccc2C)c1 — higher, 1.9%
- CS(=O)(=O)c1ccc(Cl)c(NC(=O)COC(=O)c2cccc(S(=O)(=O)N3CCCC3)c2)c1 — higher, 1.69%
- CCOc1ccc(-n2c(SCC(=O)Nc3cc(C)c(NC(=O)c4ccccc4)cc3OC)nnc2-c2cccs2)cc1 — lower, -10.9%
- CCOC(=O)N1CCN(C(=O)C[C@H]2C[C@@]3(C(=O)OC)C(=C[C@H](C(C)(C)C)O[C@@H]3C)N(Cc3ccc(Cl)cc3Cl)C2=O)CC1 — higher, -0.28%
- O=C(c1cccc(C(F)(F)F)c1)N1CC[C@H]2[C@H](CCCN2Cc2cc(F)cc(F)c2)C1 — lower, -2.47%
- COC(=O)C1CN(CC(C)C)CCS(=O)(=O)N1Cc1ccc(C)cc1 (configuration not stated) — higher, 2.01%

With `CCOc1ccc(NC(=O)[C@H](C)NC(=O)C2CC(=O)N(c3ccc(OC)cc3)C2)cc1` (some centres not stated) the inhibition was 9.63% (active).
For `C=CCN(c1ccc(Cl)cc1)S(=O)(=O)c1cccc(C(=O)OCC(=O)N(C)C)c1`, the inhibition was 14% (active).
For `COC(=O)N(C)C[C@@H]1OCc2cnnn2CCCC(=O)N([C@@H](C)CO)C[C@@H]1C`, the inhibition was 14.2% (active).
For `CCOc1ccccc1NC(=O)CCN1CCN(S(=O)(=O)c2ccc(OC)cc2)CC1`, the inhibition was 10.4% (active).
With `Cc1ccc(-n2ncc3c2CC(C)(C)CC3NC(=O)CCc2cnn(C)c2)cc1` (configuration not stated) the inhibition was 13.8% (active).
With `C[C@H](C(=O)N(C)c1ccccc1)[C@@H](O)c1ccc2ccccc2c1` the inhibition was 16.5% (active).
`Cc1ccc(C(=O)Nc2ccc(C)c(S(=O)(=O)N(C)C)c2)s1` was tested, and the inhibition was 12.1% (active).
`CCOc1cccc(-c2nnc3sc(COc4ccc(OC)cc4)nn23)c1` was tested, and the inhibition was 10.2% (active).
`COc1ccccc1CCNC(=O)CN1C(=O)NC2(CCCC2)C1=O` was tested, and the inhibition was 10.4% (active).
In the case of `Cc1ccc(C(=O)N2CCN(C(=O)N3CCOCC3)CC2)cc1`, the inhibition is reported as 10.4% (active).
With `COc1ccc(C(N)c2csc(NC(=O)Nc3cccc(C(F)(F)F)c3)n2)cc1` (configuration not stated) the inhibition was 14.7% (active).
`COc1ccccc1C(=O)Nc1cccc(C(=O)N2CCOCC2)c1` was tested, and the inhibition was 12.6% (active).
`C=CCn1c(SCn2nnc3ccccc3c2=O)nnc1-c1ccc(Cl)cc1` was tested, and the inhibition was 11.2% (active).
With `CCn1c(SCC(C)=O)nc2sc3c(c2c1=O)CCCC3` the inhibition was 10.1% (active).
With `Cc1ccc(S(=O)(=O)N2CCCCC2)cc1NC(=O)CCNC(=O)c1ccccc1` the inhibition was 11.6% (active).
With `CC(=O)c1c(C)[nH]c(C(=O)OCC(=O)Nc2cc(S(=O)(=O)N3CCCCC3)ccc2C)c1C` the inhibition was 11.4% (active).
